# An excerpt weighted towards active compounds, which were near 11% of everything screened.
# FLuc inh-1 – blocks purified firefly luciferase enzyme activity; purified P. pyralis luciferase, luminescence, biochemical; Potency, µM (series often up to 115 µM), usual class: inhibitors; 2.5% of 76,000 active; AID 1347043; further: on the % scale 0 is the no-effect control and ±100 the full control effect; nearly all actives have a fitted effect of over 65% in size
#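 Luminescence read by CCD imaging after purified firefly luciferase (10nM final) was added to substrate buffer holding 10uM D-luciferin and 10uM ATP, pH 7.5, pre-dosed with compound.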
# HEK cytotox – cytotoxic compounds in HEK 293 cells | HEK 293 viability, ATP luminescence (CellTiter-Glo), 48-72 h | Potency, µM (highest dose often 115 µM), without a hit: at the highest dose activity change, negative = cytotoxicity, hits mostly inhibitors | 6.6% of 94,000 active; further: on the % scale 0 is the no-effect control and ±100 the full control effect; nearly all actives have a fitted effect of over 60% in size
#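 Cells seeded first (HEK 293, 250 cells/well), then compound added by pintool. Incubation ran 48 or 72 hr at 37 degree Celsius. CellTiter-Glo was added and luminescence imaged after 10 min at room temperature.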
# NPR1 antag – antagonists of human natriuretic peptide receptor Npr1; HEK293 hNpr1 GloSensor cGMP, ANP-stimulated luminescence; Potency, µM (top dose mostly 46.3 µM), for the others: at the top dose activity change, negative = inhibition, most hits filed as inhibitors; 1.6% of 76,000 active; calls by dose curve; further: on the % scale 0 is the no-effect control and ±100 the full control effect; nearly all actives have a fitted effect of over 60% in size
#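 Compound pre-incubated 30 min at room temperature on GloSensor-loaded HEK293 cells stably carrying hNpr1 and the pGS-40F cGMP biosensor. Stimulation uses hNppA at 0.1 nM final; luminescence is taken at baseline and 20 min post-agonist.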
# NIH3T3 tox – cytotoxic compounds in NIH 3T3 cells. AID 1345082. NIH 3T3 viability, CellTiter-Glo ATP luminescence, 48-72 h. Potency, µM (series often up to 96.7 µM), for the others: at the top dose activity change, negative = cytotoxicity, usual class: inhibitors. 4.3% of 94,000 active; further: on the % scale 0 is the no-effect control and ±100 the full control effect; nearly all actives have a fitted effect of over 55% in size
#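 Mouse fibroblast NIH 3T3 cells, 400 per well, received compound via pintool and were incubated for 48 or 72 hr prior to CellTiter-Glo ATP luminescence measurement.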
# FLuc SDR no ATP – stabilizes firefly luciferase without ATP; Purified FLuc-C-HiBiT, Nano-Glo HiBiT luminescence, no ATP; 7.8% of 1,300 active; Potency, µM (highest dose often 32.7 µM), for the others: top-dose activation (signal gain), actives largely listed as activators; AID 1963318; shares compounds with FLuc inh-1; further: nearly all actives have a fitted effect of over 55% in size
# FLuc SDR ATP – stabilizes firefly luciferase with ATP present; shares compounds with FLuc inh-1; purified FLuc-C-HiBiT + ATP, HiBiT complementation luminescence; Potency, µM (top dose mostly 32.7 µM), without a hit: at the highest dose activation (gain of signal), actives largely listed as activators; 8.7% of 1,300 active;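 further: signal reports ligand binding via conformational change of the enzyme rather than luciferase catalysis; % of control where 0% means no effect; nearly all actives have a fitted effect of over 55% in size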
# FLuc inh-2 – inhibitors of firefly luciferase enzymatic activity; 42% of 1,300 active; purified FLuc-C-HiBiT enzyme, luciferin luminescence; AID 1963320; shares compounds with FLuc inh-1; Potency, µM (series often up to 32.7 µM), for the others: at the top dose activity change, negative = inhibition, usual class: inhibitors; further: on the % scale 0 is the no-effect control and ±100 the full control effect; nearly all actives have a fitted effect of over 70% in size
# * hit, by the source's call; i = inactive; ? = inconclusive; . = no result given; [ ] = remark or other dose. Unless noted, the call rests on the fitted dose curve; in most records, active means well fitted curve in the direction sought with a large enough effect; inconclusive means small, poorly fitted or top-dose-only effect, or another doubt; inactive means no such curve, though single readings can be large; an effect the other way counts as inactive or inconclusive. Potency means the concentration at half of the fitted maximal effect.
SMILES,FLuc inh-1,HEK cytotox,NPR1 antag,NIH3T3 tox,FLuc SDR no ATP,FLuc SDR ATP,FLuc inh-2
O=C(c1ccc(F)c(Cl)c1)N1CCC2(CC1)N=C(c1ccccc1)NO2,i,?,-10%,-18%,.,.,.
CSc1ccc(/C=C/c2nc3ccccc3n2S(=O)(=O)c2ccc(F)c(C)c2)cc1,.,.,.,.,5µM*,?,0.7µM*
CN1c2cc(C(=O)Nc3cc(F)ccc3F)ccc2C(=O)N2CCCCCC21 (centres undefined),11µM*,?,-6%,?,12%,?,?
COc1ccc(OC)c(CN2CCC3OCCN(Cc4ccccc4)C(=O)C3C2)c1 (centres undefined),i,?,-7%[70.6 µM],?,.,.,.
CC(=O)Nc1cc(-c2ccncc2)nn1-c1ccccc1,.,-19%[172 µM],.,?,.,.,.
CN1CCc2nc3sc(C(=O)Nc4cccc(C#N)c4)c(N)c3cc2C1,.,.,.,.,14%,16%,-12%
Cc1ccc(NC(=O)c2ccc3c(c2)N(C)C2CCCN2C3=O)cc1C (centres undefined),13µM*,2%,-1%,-4%,11%,?,?
Cc1ccc(-n2nc(C)c([C@H]3C=C[C@@H](OC(=O)Nc4cccc(C(F)(F)F)c4)C3)c2C)cc1Cl,11µM*,32µM*,?,?,14%,12%,-9%
Cc1ccc(F)cc1-c1ccc(COc2ccc3c(cnn3CCC(=O)O)c2)cc1,22µM*,?,-14%[70.6 µM],?,19%[49.3 µM],12%[49.3 µM],?
O=C(NCCc1ccccc1F)c1cn2cc(-c3ccccc3)sc2n1,.,-29%,.,?,.,.,.
Cc1ccc(NC(=O)c2nc3sccn3c2-c2cccc(C#N)c2)cc1,.,-27%,.,-14%,.,.,.
COc1cccc(Nc2ccc(CN3CCC(C)(NC(C)=O)C3)cc2)c1 (centres undefined),4µM*,?,?,89µM*,10%[49.3 µM],14%[49.3 µM],?
Cc1ccc2nc(-c3ccc(NC(=O)c4ccc(S(C)(=O)=O)cc4)cc3)sc2c1,.,.,.,.,13%,8%,-1%
Cn1cc(-c2cnc(Nc3ccc(N4CCOCC4)cc3)c3c2CCO3)cn1,4µM*,?,-18%[70.6 µM],?,?,?,14µM*
CCN1CCN(c2csc3ccc(Cl)cc3c2=O)CC1,.,.,.,.,21%,15%,?
Cc1ccc(/C=C/c2nc3ccccc3n2S(=O)(=O)c2cccc(Cl)c2)cc1,.,.,.,.,0.56µM*,0.7µM*,0.12µM*
COc1ccc(NC(=O)c2ccc3oc(-c4cccnc4OC)nc3c2)cc1,.,?,.,-22%[138 µM],.,.,.
O=C(c1ccc(Cl)nc1)N1CCN(c2ccnc3ccnn23)CC1,.,-10%,.,-1%,.,.,.
Fc1ccccc1-c1nc(-c2ccccc2)no1,.,.,.,.,?,?,1.6µM*
CC1CCC(NC(=O)C2CCN(C(=O)c3ncn4c3COC(c3ccccc3)C4)CC2)CC1 (centres undefined),2.8µM*,4%,0%,i,12%,3.1µM*,2.5µM*
NC(=O)c1cccc(-c2cc3c(cn2)CN(Cc2ccccc2)CCN3)c1,14µM*,?,-2%[70.6 µM],-20%[138 µM],17%[49.3 µM],12%[49.3 µM],?
CCCCCCNC(=O)Cc1csc2nc(C)c(-c3cc(C)n(-c4ccccc4F)n3)c(=O)n12,i,-9%,-3%,?,.,.,.
O=C1[C@@H]2C[C@@H](O)CN2C2(CN(C3CCC(F)(F)CC3)C2)C(=O)N1Cc1cccc(Cl)c1,i,-24%,-2%,-14%,.,.,.
CCOc1cccc(NC(=O)CSc2ncc(-c3ccccc3)[nH]2)c1,.,.,.,.,21%,14%,-16%

# Bioassay records (PubChem BioAssay)
